For 38 molecules, Potency results are on record in PubChem BioAssay (NCATS).

Records with an inconclusive call do not appear. A call without a number means that no potency is given here. Activity calls are given as the source filed them. Unless noted, calls follow the shape of the dose curve; as a rule, active = well fitted inhibition curve with a large enough effect in the repeat runs; inconclusive = weak or mixed curves; inactive = flat fitted curve, though single readings scatter.

Sequence of Cytochrome P450 2D6 (Homo sapiens) (P10635 whole entry, looked up): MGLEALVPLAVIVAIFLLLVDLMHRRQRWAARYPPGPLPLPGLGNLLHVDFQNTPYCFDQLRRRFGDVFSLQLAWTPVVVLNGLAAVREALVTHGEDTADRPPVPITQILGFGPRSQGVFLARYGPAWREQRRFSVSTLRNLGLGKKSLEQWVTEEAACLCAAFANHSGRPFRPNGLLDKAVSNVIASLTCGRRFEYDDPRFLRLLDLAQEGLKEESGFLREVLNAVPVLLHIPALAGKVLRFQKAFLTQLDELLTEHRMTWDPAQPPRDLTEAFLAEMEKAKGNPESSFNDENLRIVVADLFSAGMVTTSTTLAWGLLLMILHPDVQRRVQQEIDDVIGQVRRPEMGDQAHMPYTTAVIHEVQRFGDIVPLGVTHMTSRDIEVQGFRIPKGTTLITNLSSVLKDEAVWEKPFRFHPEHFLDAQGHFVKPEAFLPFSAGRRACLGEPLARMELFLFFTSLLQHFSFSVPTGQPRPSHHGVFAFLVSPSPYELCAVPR

Test system in the first assay: not listed separately
Put plainly: A High-Content qHTS Against Drug Library for the Identification of Small Molecules that Inhibit DYT1 Early Onset Primary Dystonia-Associated Cell Pathology (AID 1645839; calls by dose curve). The settings on record: HEK293 Flp-In EGFP-delE TorsinA, punctate imaging, 48 h; series mostly up to 46.1 µM. Summed up: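 Cells were seeded and left for 24 h, then dosed with compound alongside tetracycline induction of mutant EGFP-TorsinA. They were incubated for 48 h, fixed in 4% paraformaldehyde, permeabilized and imaged for mislocalization (%pathology) and cell count.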
In the case of `Cc1ncc(CO)c(CN)c1O`, the Potency result is “inactive”.

For `COC(=O)N/N=C/c1c[n+]([O-])c2ccccc2[n+]1[O-]`, the Potency result is “inactive”.

In the case of `CC1(C)S[C@@H]2[C@H](NC(=O)C(C(=O)O)c3ccccc3)C(=O)N2[C@H]1C(=O)O` (stereo partly specified), the Potency result was “inactive”.

Turning to `CC(=O)Oc1cccc(C)c1`, the Potency result is “inactive”.

With `CCCCCOC(=O)Nc1nc(=O)n([C@@H]2O[C@H](C)[C@@H](O)[C@H]2O)cc1F`, the Potency result is “inactive”.

With `CC(=O)N[C@H]1[C@H]([C@H](O)[C@H](O)CO)OC(C(=O)O)=C[C@@H]1N=C(N)N`, the Potency entry was “inactive”.

Regarding `O=C(O)C(S)C(S)C(=O)O` (stereo unspecified), the Potency result is “inactive”.

Turning to `CC1(C)S[C@@H]2[C@H](N=CN3CCCCCC3)C(=O)N2[C@H]1C(=O)O`, the Potency result is “inactive”.

For `CC(C)c1cc2c(cc1S(=O)(=O)O)[C@@]1(C)CCC[C@@](C)(C(=O)O)[C@@H]1CC2`, the Potency result is “inactive”.

For `C[C@@H]1O[C@@H](OC[C@H]2O[C@@H](Oc3c(-c4ccc(O)c(O)c4)oc4cc(O)cc(O)c4c3=O)[C@H](O)[C@@H](O)[C@@H]2O)[C@H](O)[C@H](O)[C@H]1O`, the Potency entry was “inactive”.

For `NC(=O)CCCCC1CCSS1` (stereo unspecified), the Potency result was “inactive”.

For `CC(=O)Nc1ccc(C(=O)O)cc1`, the Potency result is “inactive”.

As to `Cc1cc(-n2nc3ccc(Cl)cc3n2)c(O)c(C(C)(C)C)c1`, the Potency result was “inactive”.

In the case of `CN1CC(=O)NC1=N`, the Potency result was “inactive”.

With `O=C(O)COC(=O)Cc1ccccc1Nc1c(Cl)cccc1Cl`, the Potency result is “inactive”.

`O=C(O)Cc1cn(-c2ccccc2)nc1-c1ccc(Cl)cc1`: the Potency entry was “inactive”.

For the molecule `Cc1c(I)c(=O)n(-c2ccccc2)n1C`, the Potency entry was “inactive”.

Take `CCOC(N)=O`: the Potency result was “inactive”.

In the case of `NC(=O)NC1NC(=O)NC1=O` (stereo unspecified), the Potency entry is “inactive”.

Regarding `NC(=O)NS(=O)(=O)c1ccc(N)cc1`, the Potency entry is “inactive”.

Regarding `CC(=O)Oc1cccc(O)c1`, the Potency entry was “inactive”.

Regarding `O=C(O)c1ccc(OCCCOc2ccc(C(=O)O)cc2)cc1`, the Potency result is “inactive”.

As to `Cc1ccsc1C(=CCCN1CCC[C@@H](C(=O)O)C1)c1sccc1C`, the Potency entry is “inactive”.

For `CN(C(=O)c1c(O)c2ccccc2n(C)c1=O)c1ccccc1`, the Potency result was “inactive”.

In the case of `CN1CCN(C(=O)C2CCCCC2)CC1`, the Potency entry is “inactive”.

`COC(=O)c1cccnc1`: the Potency entry was “inactive”.

On to `O=C(O)c1ccccc1OP(=O)(O)O`, for which the Potency result is “inactive”.

Turning to `C[C@]1(Cn2ccnn2)[C@H](C(=O)O)N2C(=O)C[C@H]2S1(=O)=O`, the Potency entry is “inactive”.

In the case of `C=CCNC(N)=S`, the Potency result was “inactive”.

In the case of `C[n+]1ccccc1/C=N/O`, the Potency result was “inactive”.

Take `O=C(NCN1CCOCC1)c1cnccn1`: the Potency entry is “inactive”.

Take `NCC1CCC(C(=O)Oc2ccc(CCC(=O)O)cc2)CC1` (stereo unspecified): the Potency entry was “inactive”.

On to `C/C=C1\[C@H]2C=C(C)C[C@]1(N)c1ccc(=O)[nH]c1C2`, for which the Potency result is “inactive”.

For the molecule `C[N+]1(C)CCCC(OC(=O)C(O)(c2ccccc2)c2ccccc2)C1` (stereo unspecified), the Potency result was “inactive”.

Turning to `O=C(O)CCCCC1CCSS1` (stereo unspecified), the Potency result is “inactive”.

Take `CC[N+](C)(CC)CCOC(=O)C1c2ccccc2Oc2ccccc21`: the Potency result is “inactive”.

`COc1nccnc1NS(=O)(=O)c1ccc(N)cc1`: the Potency entry is “inactive”.

As for `CCCCCC(C)N` (stereo unspecified), the Potency entry was “inactive”.

The target in the next assay is Cytochrome P450 2D6 (Homo sapiens) (UniProt P10635). Put plainly: Cytochrome P450 family 2 subfamily D member 6 (CYP2D6) small molecule antagonists: luciferase biochemical (cell-free) qHTS assay (AID 1645840). Also: nearly all actives have a fitted effect of over 55% in size. Also: potency is read from the fitted curve at half-maximal effect. The note with it: P450-Glo CYP2D6 enzyme, luciferin luminescence, 1 h; series mostly up to 57.4 µM. Summed up:
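P450-Glo CYP2D6 system: proluciferin substrate converted by enzyme to luciferin, read by luminescence proportional to activity. Enzyme-substrate mix with compound 10 min at room temperature, then NADPH regeneration 1 h before detection reagent.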
As to `Cc1ncc(CO)c(CN)c1O`, the Potency entry was “inactive”.

Turning to `COC(=O)N/N=C/c1c[n+]([O-])c2ccccc2[n+]1[O-]`, the Potency result is “inactive”.

Take `CC1(C)S[C@@H]2[C@H](NC(=O)C(C(=O)O)c3ccccc3)C(=O)N2[C@H]1C(=O)O` (stereo partly specified): the Potency entry was “inactive”.

With `CC(=O)Oc1cccc(C)c1`, the Potency entry was “inactive”.

On to `CCCCCOC(=O)Nc1nc(=O)n([C@@H]2O[C@H](C)[C@@H](O)[C@H]2O)cc1F`, for which the Potency entry is “inactive”.

For `CC(=O)N[C@H]1[C@H]([C@H](O)[C@H](O)CO)OC(C(=O)O)=C[C@@H]1N=C(N)N`, the Potency result was “inactive”.

Consider `O=C(O)C(S)C(S)C(=O)O` (stereo unspecified), for which the Potency result is “inactive”.

As for `CC1(C)S[C@@H]2[C@H](N=CN3CCCCCC3)C(=O)N2[C@H]1C(=O)O`, the Potency entry is “inactive”.

For `CC(C)c1cc2c(cc1S(=O)(=O)O)[C@@]1(C)CCC[C@@](C)(C(=O)O)[C@@H]1CC2`, the Potency entry is “inactive”.

On to `C[C@@H]1O[C@@H](OC[C@H]2O[C@@H](Oc3c(-c4ccc(O)c(O)c4)oc4cc(O)cc(O)c4c3=O)[C@H](O)[C@@H](O)[C@@H]2O)[C@H](O)[C@H](O)[C@H]1O`, for which the Potency result is “inactive”.

For the molecule `NC(=O)CCCCC1CCSS1` (stereo unspecified), the Potency entry is “inactive”.

Consider `CC(=O)Nc1ccc(C(=O)O)cc1`, for which the Potency result was “inactive”.

Regarding `Cc1cc(-n2nc3ccc(Cl)cc3n2)c(O)c(C(C)(C)C)c1`, the Potency result was “inactive”.

On to `CN1CC(=O)NC1=N`, for which the Potency entry is “inactive”.

`O=C(O)COC(=O)Cc1ccccc1Nc1c(Cl)cccc1Cl`: the Potency result was “inactive”.

Turning to `O=C(O)Cc1cn(-c2ccccc2)nc1-c1ccc(Cl)cc1`, the Potency result was “inactive”.

Take `Cc1c(I)c(=O)n(-c2ccccc2)n1C`: the Potency entry was “inactive”.

In the case of `CCOC(N)=O`, the Potency result is “inactive”.

As for `NC(=O)NC1NC(=O)NC1=O` (stereo unspecified), the Potency result was “inactive”.

Consider `NC(=O)NS(=O)(=O)c1ccc(N)cc1`, for which the Potency entry is “inactive”.

Turning to `CC(=O)Oc1cccc(O)c1`, the Potency result is “inactive”.

`O=C(O)c1ccc(OCCCOc2ccc(C(=O)O)cc2)cc1`: the Potency was 12.3 µM (active).

`Cc1ccsc1C(=CCCN1CCC[C@@H](C(=O)O)C1)c1sccc1C`: the Potency result is “inactive”.

In the case of `CN(C(=O)c1c(O)c2ccccc2n(C)c1=O)c1ccccc1`, the Potency entry is “inactive”.

For `CN1CCN(C(=O)C2CCCCC2)CC1`, the Potency result is “inactive”.

`COC(=O)c1cccnc1`: the Potency result was “inactive”.

In the case of `O=C(O)c1ccccc1OP(=O)(O)O`, the Potency result was “inactive”.

Regarding `C[C@]1(Cn2ccnn2)[C@H](C(=O)O)N2C(=O)C[C@H]2S1(=O)=O`, the Potency result was “inactive”.

For `C=CCNC(N)=S`, the Potency entry is “inactive”.

As for `C[n+]1ccccc1/C=N/O`, the Potency result was “inactive”.

In the case of `O=C(NCN1CCOCC1)c1cnccn1`, the Potency entry is “inactive”.

Take `NCC1CCC(C(=O)Oc2ccc(CCC(=O)O)cc2)CC1` (stereo unspecified): the Potency result is “inactive”.

Take `C/C=C1\[C@H]2C=C(C)C[C@]1(N)c1ccc(=O)[nH]c1C2`: the Potency result is “inactive”.

Regarding `C[N+]1(C)CCCC(OC(=O)C(O)(c2ccccc2)c2ccccc2)C1` (stereo unspecified), the Potency is 12.3 µM (active).

As for `O=C(O)CCCCC1CCSS1` (stereo unspecified), the Potency entry is “inactive”.

Take `CC[N+](C)(CC)CCOC(=O)C1c2ccccc2Oc2ccccc21`: the Potency is 4.36 µM (active).

For `COc1nccnc1NS(=O)(=O)c1ccc(N)cc1`, the Potency entry is “inactive”.

Turning to `CCCCCC(C)N` (stereo unspecified), the Potency result is “inactive”.
